Reference: the supplement of paper PMC12645437, “Orthogonal IMiD-Degron Pairs Induce Selective Protein Degradation in Cells” (ACS Chemical Biology, 2025)
Over roughly 8,300 sequences, “log2 fold change of degron read counts, EGFP-low vs EGFP+ sorted cells (limma voom), compound-induced degradation” has its median near -1.1; the highest 2% begin near 3.2. Many of the other results were omitted from the sample, so the highest values are more common in it than they were.

T1: CRBN, Q96SW2
T1 chain: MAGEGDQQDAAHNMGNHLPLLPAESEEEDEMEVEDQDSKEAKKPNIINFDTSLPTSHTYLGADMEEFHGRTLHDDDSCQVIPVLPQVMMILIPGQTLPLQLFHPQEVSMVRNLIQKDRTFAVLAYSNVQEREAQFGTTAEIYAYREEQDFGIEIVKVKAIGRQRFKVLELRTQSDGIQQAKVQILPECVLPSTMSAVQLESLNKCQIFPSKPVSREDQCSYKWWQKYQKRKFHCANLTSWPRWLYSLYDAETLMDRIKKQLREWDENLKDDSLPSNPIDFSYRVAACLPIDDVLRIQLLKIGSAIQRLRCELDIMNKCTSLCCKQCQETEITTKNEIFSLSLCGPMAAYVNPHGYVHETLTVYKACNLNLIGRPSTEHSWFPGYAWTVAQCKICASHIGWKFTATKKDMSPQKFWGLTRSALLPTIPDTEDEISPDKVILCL

B1: 46F_47S_49P_50V_52G_53A_54V_55F_67L_, Q9UKT9 (peptide)
chain: FSCPVCGAVFTQKGNLLRHIKL
B2: 46F_47V_49P_50V_52G_53A_54V_55F_67L_, Q9UKT9 (peptide)
chain: FVCPVCGAVFTQKGNLLRHIKL
B3: 46F_47D_49P_50V_52G_53A_54V_55F_67L_, Q9UKT9 (peptide)
chain: FDCPVCGAVFTQKGNLLRHIKL
B4: 46F_47F_49P_50Q_52G_53A_54V_55F_67L_, Q9UKT9 (peptide)
chain: FFCPQCGAVFTQKGNLLRHIKL
B5: 46F_47M_49P_50V_52G_53A_54V_55F_67L_, Q9UKT9 (peptide)
chain: FMCPVCGAVFTQKGNLLRHIKL
B6: 46F_47Q_49P_50Q_52G_53A_54V_55F_67L_, Q9UKT9 (peptide)
chain: FQCPQCGAVFTQKGNLLRHIKL
B7: 46F_47G_49P_50V_52G_53A_54V_55F_67L_, Q9UKT9 (peptide)
chain: FGCPVCGAVFTQKGNLLRHIKL
B8: 46F_47V_49P_50Q_52G_53A_54V_55F_67L_, Q9UKT9 (peptide)
chain: FVCPQCGAVFTQKGNLLRHIKL
B9: 46F_47Q_49P_50V_52G_53A_54V_55F_67L_, Q9UKT9 (peptide)
chain: FQCPVCGAVFTQKGNLLRHIKL
B10: 46F_47K_49N_50I_52G_53A_54V_55F_67L_, Q9UKT9 (peptide)
chain: FKCNICGAVFTQKGNLLRHIKL
B11: 46F_47Y_49N_50I_52G_53A_54V_55F_67L_, Q9UKT9 (peptide)
chain: FYCNICGAVFTQKGNLLRHIKL
B12: 46F_47Q_49N_50I_52G_53A_54V_55F_67L_, Q9UKT9 (peptide)
chain: FQCNICGAVFTQKGNLLRHIKL
B13: 46F_47H_49D_50Q_52G_53A_54P_55F_67L_, Q9UKT9 (peptide)
chain: FHCDQCGAPFTQKGNLLRHIKL
B14: 46F_47K_49S_50V_52G_53H_54P_55F_67L_, Q9UKT9 (peptide)
chain: FKCSVCGHPFTQKGNLLRHIKL
B15: 46F_47Y_49P_50I_52G_53H_54M_55F_67L_, Q9UKT9 (peptide)
chain: FYCPICGHMFTQKGNLLRHIKL
B16: 46F_47E_49D_50V_52G_53A_54M_55F_67L_, Q9UKT9 (peptide)
chain: FECDVCGAMFTQKGNLLRHIKL
B17: 46F_47W_49E_50Q_52G_53A_54N_55F_67L_, Q9UKT9 (peptide)
chain: FWCEQCGANFTQKGNLLRHIKL
B18: 46F_47I_49N_50V_52G_53A_54V_55F_67L_, Q9UKT9 (peptide)
chain: FICNVCGAVFTQKGNLLRHIKL
B19: 46F_47Q_49N_50V_52G_53A_54V_55F_67L_, Q9UKT9 (peptide)
chain: FQCNVCGAVFTQKGNLLRHIKL
B20: 46F_47Y_49N_50V_52G_53A_54V_55F_67L_, Q9UKT9 (peptide)
chain: FYCNVCGAVFTQKGNLLRHIKL

Target: T1, CRBN, Q96SW2
Test: log2 fold change of degron read counts, EGFP-low vs EGFP+ sorted cells (limma voom), compound-induced degradation; higher = more compound-induced degradation of the degron-EGFP fusion; degrons are variants of IKZF1/3 zinc finger 2; compound dose not given here
Conditions: Jurkat, 18 h
[1] = compound: compound 19 (5-tert-butyl-thalidomide)
[2] = compound: compound 22 (5-morpholino-thalidomide)
[3] = compound: compound 33 (diphenyl IMiD analogue)
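Further: pooled lentiviral library of zinc finger degron-EGFP fusions in mCherry-positive Jurkat cells, FACS-sorted after compound exposure, with degron abundance counted by next-generation sequencing.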

| Sequence | log2 fold change of degron read counts [1] | log2 fold change of degron read counts [2] | log2 fold change of degron read counts [3] | log2 fold change of degron read counts (compound: thalidomide) |
| --- | --- | --- | --- | --- |
| B1 | 1.86 | 1.28 | 2.79 | 1.39 |
| B2 | -0.832 | 1.08 | 1.95 | 1.7 |
| B3 | 0.0323 | -0.349 | 1.32 | 1.15 |
| B4 | 0.252 | 0.896 | 0.248 | -0.636 |
| B5 | -1.41 | -0.169 | 1.97 | 1.09 |
| B6 | -1.53 | 0.725 | 0.715 | 3.42 |
| B7 | 3.56 | 2.4 | 2.72 | 1.15 |
| B8 | -2.28 | -1.6 | 0.556 | -0.724 |
| B9 | -0.23 | 3.11 | 2.75 | 3.75 |
| B10 | -2.43 | -2.68 | -2.59 | -1.81 |
| B11 | 1.85 | 2.59 | 1.47 | -0.489 |
| B12 | -1.01 | 2.01 | 1.99 | 3.47 |
| B13 | -0.672 | -1.82 | -1.8 | -2.97 |
| B14 | -2.15 | -2.09 | -2.23 | -1.7 |
| B15 | -1.06 | -1.25 | -0.462 | -1.34 |
| B16 | -2.71 | -3.65 | -2.05 | -1.53 |
| B17 | 0.0998 | 2.8 | -0.0431 | -0.721 |
| B18 | -2.28 | -1.69 | 0.455 | -0.566 |
| B19 | -1.74 | 1.21 | 1.22 | 3.41 |
| B20 | -0.0367 | 1.2 | 0.445 | -1.56 |
